The source of these data is PubChem BioAssay (NCI).

Test systems include SK-MEL-2 melanoma; EKVX NSCLC; SN12C renal; UO-31 renal; TK-10 renal; ACHN renal; CAKI-1 renal; A498 renal; CCRF-CEM leukemia; MOLT-4 leukemia; SR leukemia; RPMI-8226 leukemia; OVCAR-8 ovarian; OVCAR-5 ovarian; SK-OV-3 ovarian; IGROV1 ovarian; OVCAR-3 ovarian; HS 578T breast; NCI/ADR-RES ovarian.
Assay in all cases: NCI-60 one-dose screen, 48 h (100 = growth as untreated, 0 = no growth, -100 = all killed)
Details in all cases: 10 µM unless noted

About 83,000 compounds went through this panel and 20% of them were active in at least one assay; those are over-represented in the sample as a whole.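 Percent growth is the endpoint: 0 to 100 indicates growth inhibition (40 means 60% inhibition), 0 means no net growth, and negative values indicate cell death.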 Unmarked numbers belong to inactive results. The source made the active and inactive calls. The calls were made as follows: active = growth percent below 10; inactive = the rest.

As for `O=C1Nc2ccccc2/C1=C/C(=O)c1ccc(N2CCCC2)cc1`, the growth in the experiment with SK-MEL-2 melanoma was 58.7%; in the experiment with EKVX NSCLC, 76.1%; in the experiment with SN12C renal it was 15.6%; in the experiment on UO-31 renal, 47.1%; in the experiment with TK-10 renal, 42.8%; in the experiment on ACHN renal, 30.7%. The growth in the experiment on CAKI-1 renal is 18.1%; in the experiment with A498 renal, 65.8%; in the experiment with CCRF-CEM leukemia, 10.4%; in the experiment with MOLT-4 leukemia, 3.55% (active); with SR leukemia it was 15.2%; in the experiment with RPMI-8226 leukemia it was 15.8%. Moreover, the growth is -12.7% (active) with OVCAR-8 ovarian; 75.6% in the experiment on OVCAR-5 ovarian; 70.9% in the experiment with SK-OV-3 ovarian; 15.9% in the experiment with IGROV1 ovarian; -17.6% (active) in the experiment on OVCAR-3 ovarian; 12.3% with HS 578T breast. For the same compound, the growth in the experiment with NCI/ADR-RES ovarian was -23.8% (active).

In the case of `C=C(C)[C@@H]1CC[C@]2(C(=O)OC)CC[C@]3(C)[C@H](CC[C@@H]4[C@@](C)(CCc5nn[nH]n5)[C@H](C(=C)C)CC[C@]43C)[C@@H]12`, the growth in the experiment on SK-MEL-2 melanoma is -60.8% [100 µM] (active); in the experiment with EKVX NSCLC, 0.298% [100 µM] (active); in the experiment with SN12C renal it was -45.6% [100 µM] (active); in the experiment on UO-31 renal, -88.5% [100 µM] (active); with TK-10 renal it was 8.06% [100 µM] (active); in the experiment on ACHN renal it was 3.75% [100 µM] (active). Moreover, the growth with CAKI-1 renal was -17.2% [100 µM] (active); with A498 renal, -61.5% [100 µM] (active); in the experiment with CCRF-CEM leukemia, 1.92% [100 µM] (active); in the experiment with MOLT-4 leukemia, 0.832% [100 µM] (active); in the experiment on SR leukemia, 21.7% [100 µM]; with RPMI-8226 leukemia, -0.796% [100 µM] (active). Moreover, the growth in the experiment with OVCAR-8 ovarian was 7.09% [100 µM] (active); with OVCAR-5 ovarian, 5.88% [100 µM] (active); in the experiment on SK-OV-3 ovarian it was -2.47% [100 µM] (active); in the experiment with IGROV1 ovarian, -8.32% [100 µM] (active); with OVCAR-3 ovarian it was -60.4% [100 µM] (active); in the experiment with HS 578T breast it was -31% [100 µM] (active). For the same compound, the growth in the experiment with NCI/ADR-RES ovarian was -7.5% [100 µM] (active).

For `C=C(C)[C@@H]1CC[C@]2(C(=O)OC)CC[C@]3(C)[C@H](CC[C@@H]4[C@@]5(C)CC/C(=N\OCCC(=NCCC#N)NOCCC#N)C(C)(C)[C@@H]5CC[C@]43C)[C@@H]12`, the growth in the experiment with SK-MEL-2 melanoma was 36.2% [100 µM]; with EKVX NSCLC, 53.1% [100 µM]; in the experiment with SN12C renal it was -71.9% [100 µM] (active); in the experiment with UO-31 renal it was 19% [100 µM]; in the experiment with TK-10 renal, 37.9% [100 µM]; with ACHN renal it was 13.9% [100 µM]. Besides, the growth with CAKI-1 renal is 18.5% [100 µM]; in the experiment on A498 renal, -0.384% [100 µM] (active); with CCRF-CEM leukemia, 7.42% [100 µM] (active); with MOLT-4 leukemia it was -26.8% [100 µM] (active); in the experiment on SR leukemia, 1.86% [100 µM] (active); in the experiment on RPMI-8226 leukemia, 3.28% [100 µM] (active). Also, the growth is 13.2% [100 µM] with OVCAR-8 ovarian; 50.6% [100 µM] with OVCAR-5 ovarian; 34.6% [100 µM] in the experiment on SK-OV-3 ovarian; 18.8% [100 µM] with IGROV1 ovarian; -34.5% [100 µM] (active) with OVCAR-3 ovarian; 24.3% [100 µM] in the experiment with HS 578T breast. The growth in the experiment with NCI/ADR-RES ovarian is 17.1% [100 µM].

For `CCOc1ccc(S(=O)(=O)Nc2ccc3c(c2)N(S(=O)(=O)CC)CCC3)cc1`, the growth with SK-MEL-2 melanoma is 111%; in the experiment with EKVX NSCLC, 96.1%; with SN12C renal, 85.1%; in the experiment with UO-31 renal, 80.9%; in the experiment with TK-10 renal it was 80.9%; with ACHN renal it was 45%. The growth is 55.1% in the experiment with CAKI-1 renal; 69.3% in the experiment on A498 renal; 81.1% with CCRF-CEM leukemia; 71% in the experiment on MOLT-4 leukemia; 97.6% in the experiment with SR leukemia; 77.1% with RPMI-8226 leukemia. Also, the growth in the experiment with OVCAR-8 ovarian is 77.5%; with OVCAR-5 ovarian, 94.6%; in the experiment with SK-OV-3 ovarian, 72.7%; with IGROV1 ovarian, 71.3%; with OVCAR-3 ovarian it was 54.3%; with HS 578T breast, 80.7%. Moreover, the growth with NCI/ADR-RES ovarian is 89.9%.

`O=C1COCCN1c1ccc(NCc2cn(Cc3ccccc3)c3ccccc23)cc1`: the growth in the experiment with SK-MEL-2 melanoma was 97.6%; in the experiment on EKVX NSCLC, 94.4%; in the experiment with SN12C renal, 96.2%; with UO-31 renal, 63%; in the experiment on TK-10 renal, 12.3%; in the experiment on ACHN renal, 101%. Also, the growth in the experiment on CAKI-1 renal is -9.69% (active); in the experiment with A498 renal it was -88.4% (active); in the experiment with CCRF-CEM leukemia, 96.4%; in the experiment with MOLT-4 leukemia it was 102%; with SR leukemia, 58.3%; with RPMI-8226 leukemia, 86.8%. Moreover, the growth was 93.7% in the experiment with OVCAR-8 ovarian; -23.8% (active) in the experiment on OVCAR-5 ovarian; 34.3% with SK-OV-3 ovarian; 15.5% in the experiment on IGROV1 ovarian; 80.9% in the experiment with OVCAR-3 ovarian; 89.4% in the experiment on HS 578T breast. The growth in the experiment with NCI/ADR-RES ovarian is 101%.

As for `CC(=O)Nc1ccc2nc3ccc(NC(C)=O)cc3[n+](-c3ccccc3)c2c1`, the growth with SK-MEL-2 melanoma is 106%; with EKVX NSCLC it was 118%; in the experiment on SN12C renal, 104%; with UO-31 renal it was 93.3%; in the experiment with TK-10 renal it was 140%; in the experiment on ACHN renal, 98.9%. The growth in the experiment on CAKI-1 renal was 122%; in the experiment on A498 renal, 158%; in the experiment with CCRF-CEM leukemia it was 73.1%; in the experiment with MOLT-4 leukemia, 38.9%; with SR leukemia, 83.7%; with RPMI-8226 leukemia it was 62.1%. For the same compound, the growth with OVCAR-8 ovarian is 93.5%; in the experiment on OVCAR-5 ovarian, 113%; with IGROV1 ovarian, 92.8%; with OVCAR-3 ovarian it was 49.2%; in the experiment with HS 578T breast, 263%; in the experiment on NCI/ADR-RES ovarian, 107%.
